How the values were obtained:
Assay in all cases: PBM binding z-score (relative to random genomic background probes); higher = stronger binding; sequences stand for … in GC…GCGATTGACAGCGTAGAATGAAGG
[1] = test system: FXR:RXRa (NR concentration 270 nM, RXRa partner concentration 90 nM)
Method in brief: (§1)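 Probes were double-stranded and carried 34-nt variable regions with direct-repeat seeds, single-nucleotide variants, half-site ablations and random human genomic background sequences, printed on custom Agilent 4×180K protein-binding microarrays. Arrays were incubated 1 h with ligand-free nuclear receptor dimers in PBS pH 7.4, 2% milk, 0.02% Triton X-100, 1 mM DTT, 0.2 mg/mL BSA and 0.4 mg/ml salmon testes DNA. Antibodies against each partner (one per run) detected binding, and scanned fluorescence was regression-normalized. Binding z-scores use the random background probes as reference.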

[2] = test system: LXRa:RXRa (NR concentration 270 nM, RXRa partner concentration 90 nM)
Method in brief: as §1

[3] = test system: LXRa homodimer (NR concentration 270 nM)
Method in brief: as §1

[4] = test system: LXRb:RXRa (NR concentration 270 nM, RXRa partner concentration 90 nM)
Method in brief: as §1

[5] = test system: LXRb homodimer (NR concentration 270 nM)
Method in brief: as §1

[6] = test system: PPARa:RXRa (NR concentration 270 nM, RXRa partner concentration 90 nM)
Method in brief: as §1

[7] = test system: PPARg:RXRa (NR concentration 180 nM, RXRa partner concentration 90 nM)
Method in brief: as §1

[8] = test system: PPARg:RXRa 270nM:90nM, anti-RXR (NR concentration 270 nM, RXRa partner concentration 90 nM)
Method in brief: as §1

[9] = test system: PPARg:RXRa 30nM:10nM, anti-RXR (NR concentration 30 nM, RXRa partner concentration 10 nM)
Method in brief: as §1

[10] = test system: PPARg:RXRa 90nM:30nM, anti-RXR (NR concentration 90 nM, RXRa partner concentration 30 nM)
Method in brief: as §1

[11] = test system: PPARg:RXRa DBDmut IVT, anti-RXR (DBD mutation: RXRa K156A/R161A, NR concentration 270 nM, RXRa partner concentration 90 nM)
Method in brief: as §1

[12] = test system: PPARg:RXRa IVT, anti-PPARg (NR concentration 270 nM, RXRa partner concentration 90 nM)
Method in brief: as §1

[13] = test system: PPARg DBDmut:RXRa IVT, anti-PPARg (DBD mutation: PPARg1 K132A/R137A, NR concentration 270 nM, RXRa partner concentration 90 nM)
Method in brief: as §1

[14] = test system: PPARg DBDmut IVT, anti-PPARg (DBD mutation: PPARg1 K132A/R137A, NR concentration 270 nM)
Method in brief: as §1

[15] = test system: PPARg homodimer (NR concentration 180 nM)
Method in brief: as §1

[16] = test system: PXR:RXRa (NR concentration 270 nM, RXRa partner concentration 90 nM)
Method in brief: as §1

[17] = test system: PXR homodimer (NR concentration 270 nM)
Method in brief: as §1

[18] = test system: RARa:RXR (NR concentration 270 nM, RXRa partner concentration 90 nM)
Method in brief: as §1

[19] = test system: RARa homodimer (NR concentration 270 nM)
Method in brief: as §1

[20] = test system: RARb:RXRa (NR concentration 270 nM, RXRa partner concentration 90 nM)
Method in brief: as §1

Row | Sequence | PBM binding z-score [1] | PBM binding z-score [2] | PBM binding z-score [3] | PBM binding z-score [4] | PBM binding z-score [5] | PBM binding z-score [6] | PBM binding z-score [7] | PBM binding z-score [8] | PBM binding z-score [9] | PBM binding z-score [10] | PBM binding z-score [11] | PBM binding z-score [12] | PBM binding z-score [13] | PBM binding z-score [14] | PBM binding z-score [15] | PBM binding z-score [16] | PBM binding z-score [17] | PBM binding z-score [18] | PBM binding z-score [19] | PBM binding z-score [20]
1 | ATCTCTAGGTAAGCCTCAGTTCAGTGAAGAACGC | 0.31 | 0.658 | 0.468 | 0.438 | 0.861 | 0.35 | -0.00624 | 0.396 | -0.0235 | 0.487 | 2.22 | 1.13 | -0.0785 | 0.191 | 0.657 | 1.23 | 0.98 | 0.356 | 0.375 | 0.44
2 | CCGAGTAGGTTCTGGGGCATTCAGGCAACGGTGA | -0.196 | -0.351 | -0.153 | -0.391 | -0.906 | 0.158 | -0.108 | 0.645 | -0.76 | 0.156 | 1.08 | 1.69 | -1.23 | -1.34 | 0.223 | -0.868 | -0.237 | -0.69 | -0.226 | 0.00361
3 | CAGCCTAGGTCAGGGTCAGTATAGGAGGAACGTT | 3.28 | 2.28 | 0.154 | 2.3 | -0.746 | 3.73 | 2.37 | 2.52 | 0.577 | 1.52 | 1.2 | 2.57 | 0.511 | -0.598 | 1.63 | 2.38 | 0.127 | 3.04 | 0.15 | 4.31
4 | GCTAGCGGGCCATTTGGGTCACTCAATGACGGGC | -0.0868 | -0.0931 | -0.975 | -0.141 | -0.972 | 1.26 | 0.395 | 0.262 | -0.653 | -0.112 | 1.3 | 1.48 | -0.871 | -1.28 | -0.0904 | 0.246 | -0.44 | 0.906 | -1.07 | 1.26
5 | CTACCTAGGTGAACAAGGTCGTTGATTACTATTC | 0.921 | 0.98 | 0.31 | 1.61 | -0.219 | 2.31 | 1.31 | 1.36 | -0.0446 | 0.717 | 4.5 | 3.81 | 0.734 | 0.335 | 1.52 | 2.25 | 1.14 | 1.95 | 0.759 | 1.5
6 | TAGCCTAGGTCATTGGGCCAGGATAGTACGCATC | 3.92 | 3.17 | 0.159 | 1.47 | -0.488 | 3.6 | 3.36 | 3.58 | 0.83 | 2.29 | 2.04 | 3.75 | 0.235 | 0.25 | 0.798 | 1.05 | -0.39 | 1.99 | -0.0581 | 3.49
7 | GGAGCGAGGGCATTCGAGTTGATAGCATGGCGAT | 0.608 | 1.24 | -0.883 | -0.106 | -1.07 | 0.542 | 0.179 | -0.159 | -0.424 | -0.195 | 0.18 | 0.079 | -0.936 | -1.62 | -0.569 | 3.55 | 0.905 | 1.1 | -0.544 | 1.75
8 | TCTATTACTTGATTAGGGCAACCGAAACAGCGGA | 0.823 | 0.881 | 0.41 | 0.812 | 0.945 | 0.975 | 0.4 | 1.9 | 3.76 | 2.94 | 2.08 | 1.45 | 0.681 | 1.58 | 0.91 | 0.583 | 0.132 | 0.779 | 1.04 | 0.983
9 | TCATATAGGTAAACAGGTGAAAGACCGTAAGTTA | 0.974 | 0.774 | 0.26 | 0.571 | -0.084 | 2.47 | 3.45 | 3.63 | 4.12 | 4.03 | 4.76 | 4.63 | 1.09 | 1.03 | 1.16 | 0.687 | 0.35 | 1.22 | 1.07 | 0.77
10 | CGAACGAGGGCCTGAGTTGATAGCAAATGCCGAT | -0.571 | -0.754 | -0.624 | -0.612 | -0.92 | -0.663 | 0.336 | -0.582 | -0.305 | -0.468 | -0.653 | -0.278 | -0.385 | -0.392 | -1.19 | -0.457 | -0.641 | -0.337 | -0.966 | -0.393
11 | CGAAATAGGTCATCCAGGACAGTGAATACATTGA | 5.99 | 4.69 | 1.25 | 3.8 | 0.842 | 5.87 | 7.32 | 6.78 | 4.39 | 6.21 | 7.78 | 7.89 | 2.68 | 2.13 | 2.1 | 3.15 | 1.18 | 3.92 | 1.27 | 4.59
12 | TTACAAAGGTGAAGGTCGTTGATCCCTCTGTAGA | 3.61 | 2.92 | 0.147 | 2.33 | -0.453 | 3.81 | 3.92 | 4.48 | 2.28 | 4.11 | 2.62 | 3.97 | 0.246 | 0.134 | 1.47 | 2.32 | 0.241 | 2.74 | 0.198 | 3.56
13 | CAAACTAGGTCACAGAGGTCAAAATCCGTGCGTA | 7.3 | 6.21 | 6.61 | 6.41 | 2.18 | 6.58 | 10 | 7.86 | 6.44 | 7.9 | 8.53 | 9.12 | 3.39 | 4.84 | 4.55 | 6.48 | 10.3 | 6.58 | 2.93 | 5.11
14 | TCTTATAGGTAAAGGTGAAAGTCGAACGATATGA | 1.15 | 1.59 | 0.00548 | 1.58 | 0.488 | 3.27 | 3.38 | 4.4 | 4.42 | 4.81 | 3.92 | 3.7 | 2 | 1.77 | 1.61 | 1.11 | 0.648 | 1.96 | 1.18 | 2.21

From the supplement of paper PMC6555819
